25 compounds from PubChem BioAssay AID493244 (The Scripps Research Institute Molecular Screening Center, 2011) can be followed below.

Values joined by “and” are separate entries in the source; they are usually repeats but may differ in a detail not shown here. Identical values can stand only once. Hit rate of the full screen: of about 340,000 compounds, about 390 (0.11%) were called active.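 How the source made its calls: active means inhibition above the mean inhibition of all tested compounds plus 3 SD (cut at about 17% in these data); inactive means the rest.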 This excerpt belongs to a sample that is enriched for actives.

The target in the test is Troponin I, cardiac muscle (Homo sapiens) + Troponin T, cardiac muscle (Homo sapiens) + Troponin C, slow skeletal and cardiac muscles (Homo sapiens) (UniProt P19429+P45379+P63316). In words: cardiac RTF calcium sensitivity inhibitors, primary screen, biochemical, IANBD-TnC fluorescence, EC70 calcium (AID 493244).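 Further: assay run at fixed EC70 calcium of 1.6 mM.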 The conditions noted are these: IANBD-labeled cardiac RTF, Ca2+ fluorescence; at 7.15 µM; active compounds read high.
By inhibition is commonly meant the relative decrease from the control value, in per cent. With `Cc1nc(-c2ccccc2)sc1-c1nnc(C2CC2)o1`, the inhibition was -8.96% (inactive). With `CCCCOc1ccc(N(CC(=O)NCC2CCCO2)C(=O)CCC(=O)Nc2cc(C)ccn2)cc1` (stereo not given) the figure was -5.97% (inactive); with `O=C1COc2ccc(C(=O)COC(=O)C3CC(O)CN3S(=O)(=O)c3ccc(Cl)cc3)cc2N1` (stereo not given), -1.25% (inactive).

As for `CCNC(=S)NCC`, the inhibition was -5.85% (inactive). The figure for `CCS(=O)(=O)c1ccc(-c2cccc(NC(=O)c3ccc(Br)o3)c2)nn1` is 9.7% (inactive); for `O=C(c1ccco1)N1CCN(C(=S)Nc2cc(F)cc(F)c2)CC1` it is -7.48% (inactive); for `Cc1ccc2nc(Nc3ncc4c(n3)CC(C)(C)CC4=O)nc(C)c2c1` it is -5.46% (inactive). With `Cc1c(Cl)c([N+](=O)[O-])nn1CC(=O)NCC1CCCO1` (stereo not given) the figure was -4.95% (inactive); with `COc1ccccc1CCC(=O)NNC(=O)c1ccncc1`, -23.1% (inactive); with `C[N+](C)(C)CCNC(=O)c1cc[n+](Cc2ccccc2)c(/C=N/O)c1`, 0.25% (inactive). The figure for `COc1ccccc1-c1n[nH]c2c1[C@H](C)CC[C@H]2C(C)C` is -2.28% (inactive); for `CC1CN(S(=O)(=O)c2cccc(C(F)(F)F)c2)CN1C(=O)N1CCOCC1` (stereo not given) it is 9.08% (inactive). Regarding `CCN(CC)S(=O)(=O)c1ccc(N2CCOCC2)c(NC(=O)C2CSC3(C)CCC(=O)N23)c1` (stereo not given), the inhibition was -5.18% (inactive). For the compound `COC(=O)C1=NN(c2ccccc2)C2C(=O)N(c3ccccc3OC)C(=O)C12` (stereo not given), the inhibition is -2.73% (inactive). With `COC(=O)C1(C)NC(c2ccccc2OC)C2C(=O)N(c3ccccc3)C(=O)C21` (stereo not given), the inhibition was -1.37% (inactive). With `O=C(COC(=O)c1ccc(NS(=O)(=O)c2cccs2)cc1O)Nc1ccc(F)cc1` the figure was -3.11% (inactive). The figure for `CCCCn1c(=O)c(C(C)=O)c(O)c2ccccc21` is 18.1% (active); for `O=C1C=C(c2ccc(Cl)cc2)C(=O)N1Nc1ccccc1` it is -3.83% (inactive). With `COC(=O)CN(c1cccc(C(C)=O)c1)S(C)(=O)=O` the figure was -2.17% (inactive); with `O=C(Nc1ccc(Br)cc1F)C1CC(=O)N(C2CCCCC2)C1` (stereo not given), -4.05% (inactive). On to `CC1CCCC(NC(=O)COC(=O)[C@@H]2CC(O)CN2S(=O)(=O)c2ccc3c(c2)OCCO3)C1C` (stereo not given in full), for which the inhibition is 20.7% (active). As for `NC(=O)C1(N2CCCCC2)CCN(C(=O)c2ccc(C#Cc3ccccc3)o2)CC1`, the inhibition is -7.6% (inactive). With `CCCCn1c(N)c(N(CC(C)C)C(=O)c2cccc(S(=O)(=O)N3CC(C)OC(C)C3)c2)c(=O)[nH]c1=O` (stereo not given) the figure was -3.78% (inactive). With `CCn1c(O)c(N=NC2=NC(=O)CS2)c2cc(C)ccc21` the figure was 3.93% (inactive); with `Cc1c(CCOC(=O)CC23CC4CC(CC(C)(C4)C2)C3)sc[n+]1Cc1ccc([N+](=O)[O-])cc1`, -12.4% (inactive) and -2.7% (inactive).
